Test results published in PubChem BioAssay (NCI).
“And” between values parts separate entries of the source, which are not always exact repeats. Equal entries are not always repeated. The panel holds about 79,000 compounds, 15% with a hit somewhere; the sample as a whole holds those more often. The source made the active and inactive calls. Cut-off read from the data, not from the text of the source: active = growth inhibition above about 70%; inactive = the rest.

Assay: NCI Yeast Anticancer Drug Screen. Data for the rad50 strain (AID 155);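 note: 0% = growth of vehicle-only cultures of the same strain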
Details: S. cerevisiae rad50 strain growth inhibition; at 5.0 µM (retest, dose inferred, filed as 0.5); stronger effect = higher value
In short: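 Growth of the mutant yeast was measured after compound exposure and referenced to vehicle-treated cultures.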

Structure (SMILES)	growth inhibition
O=C(NCCc1c(-c2ccccc2)[nH]c2ccccc12)C(F)(F)F	11% (inactive)
CC(C)OC(=O)c1ccc(NCc2cc(O)ccc2O)cc1Cl	61% (inactive)
CCCCCCCCCCCCCCCCCC(=O)OCC(COC(=O)CCCN)OC(=O)CCCN (stereo unspecified)	18% (inactive)
CCCCN(CCCC)CCC(O)(c1ccc(OC)c2ccccc12)C(O)(CCN(CCCC)CCCC)c1ccc(OC)c2ccccc12 (stereo unspecified)	43% (inactive)
CC(C)(C)c1ccc(OC(=O)Nc2ccc(Cl)cc2[N+](=O)[O-])c(Br)c1	-31% (inactive)
O=[N+]([O-])c1ccc(NSc2ccccc2)cc1	-14% (inactive)
COC(=O)CCC(NC(=S)N/N=C/c1ccccn1)C(=O)OC (stereo unspecified)	-2% (inactive)
O=[N+]([O-])c1ccc2c(c1)OCO2	0% (inactive)
Cc1cc(C)nc(/C=C/c2ccc(/C=C/c3cc(C)cc(C)n3)cc2)c1	-20% (inactive)
O=C1C=CC(=O)N1c1cccc(F)c1	96% (active)
COc1ccc(C(=O)C(CN2CCCC2)CN2CCCC2)cc1	-1% (inactive)
CC1=NN(C(=O)c2ccc(Cl)cc2)C(=O)C1N=Nc1ccc(S(=O)(=O)Nc2ncccn2)cc1 (stereo unspecified)	61% (inactive)
CCN(CC)CCCNc1ncc(C)c2c1c1ccc3c(O)cccc3c1n2C	22% (inactive)
CC(C)(C)C1=NC(=S)SC2=NC(=O)C3(NN21)c1ccccc1-c1ccccc13	6% (inactive)
Cc1ccnc(NC(c2ccccc2)c2ccc3cccnc3c2O)c1 (stereo unspecified)	0% (inactive)
CSc1cc(C(=O)O)nc(N)n1	4% (inactive)
CC(C)C(C)OC(=O)Nc1cccc(O)c1 (stereo unspecified)	-142% (inactive)
O=C(CC1(O)C(=O)Nc2c(Cl)ccc(Cl)c21)c1ccc(Cl)cc1Cl (stereo unspecified)	25% (inactive)
O=c1c(NO)c([N+](=O)[O-])cnn1-c1ccccc1	25% (inactive)
O=C(Cl)c1cc(-c2ccc(Cl)cc2)nc2c(Cl)cccc12	6% (inactive)
CCOC(=O)C(C)(c1c(C)[nH]c2ccccc12)c1c(C)[nH]c2ccccc12	1% (inactive)

Same assay, conditions: S. cerevisiae rad50 strain growth inhibition; at 50.0 µM (retest, dose inferred, filed as 5.0); stronger effect = higher value

Structure (SMILES)	growth inhibition
CC(C)OC(=O)c1ccc(NCc2cc(O)ccc2O)cc1Cl	99% (active)
CCCCCCCCCCCCCCCCCC(=O)OCC(COC(=O)CCCN)OC(=O)CCCN (stereo unspecified)	99% (active)
CCCCN(CCCC)CCC(O)(c1ccc(OC)c2ccccc12)C(O)(CCN(CCCC)CCCC)c1ccc(OC)c2ccccc12 (stereo unspecified)	99% (active)
CC(C)(C)c1ccc(OC(=O)Nc2ccc(Cl)cc2[N+](=O)[O-])c(Br)c1	32% (inactive)
O=[N+]([O-])c1ccc(NSc2ccccc2)cc1	98% (active)
COC(=O)CCC(NC(=S)N/N=C/c1ccccn1)C(=O)OC (stereo unspecified)	29% (inactive)
O=[N+]([O-])c1ccc2c(c1)OCO2	22% (inactive)
Cc1cc(C)nc(/C=C/c2ccc(/C=C/c3cc(C)cc(C)n3)cc2)c1	-4% (inactive)
O=C1C=CC(=O)N1c1cccc(F)c1	99% (active)
COc1ccc(C(=O)C(CN2CCCC2)CN2CCCC2)cc1	75% (active)
CC1=NN(C(=O)c2ccc(Cl)cc2)C(=O)C1N=Nc1ccc(S(=O)(=O)Nc2ncccn2)cc1 (stereo unspecified)	93% (active)
CCN(CC)CCCNc1ncc(C)c2c1c1ccc3c(O)cccc3c1n2C	62% (inactive)
CC(C)(C)C1=NC(=S)SC2=NC(=O)C3(NN21)c1ccccc1-c1ccccc13	86% (active)
Cc1ccnc(NC(c2ccccc2)c2ccc3cccnc3c2O)c1 (stereo unspecified)	95% (active)
CSc1cc(C(=O)O)nc(N)n1	-4% (inactive)
CC(C)C(C)OC(=O)Nc1cccc(O)c1 (stereo unspecified)	-141% (inactive)
O=C(CC1(O)C(=O)Nc2c(Cl)ccc(Cl)c21)c1ccc(Cl)cc1Cl (stereo unspecified)	25% (inactive)
O=c1c(NO)c([N+](=O)[O-])cnn1-c1ccccc1	51% (inactive)
O=C(Cl)c1cc(-c2ccc(Cl)cc2)nc2c(Cl)cccc12	98% (active)
CCOC(=O)C(C)(c1c(C)[nH]c2ccccc12)c1c(C)[nH]c2ccccc12	96% (active)

Same assay, conditions: S. cerevisiae rad50 strain growth inhibition; at 50.0 µM; stronger effect = higher value

Structure (SMILES)	growth inhibition
O=C(NCCc1c(-c2ccccc2)[nH]c2ccccc12)C(F)(F)F	46.6% (inactive)
CC(C)OC(=O)c1ccc(NCc2cc(O)ccc2O)cc1Cl	89.8% (active)
CCCCCCCCCCCCCCCCCC(=O)OCC(COC(=O)CCCN)OC(=O)CCCN (stereo unspecified)	98.7% (active)
CCCCN(CCCC)CCC(O)(c1ccc(OC)c2ccccc12)C(O)(CCN(CCCC)CCCC)c1ccc(OC)c2ccccc12 (stereo unspecified)	99.2% (active)
CC(C)(C)c1ccc(OC(=O)Nc2ccc(Cl)cc2[N+](=O)[O-])c(Br)c1	33% (inactive)
CC(=O)Nc1cccc2cc(O)ccc12	16.8% (inactive) and 18.5% (inactive) and 17% (inactive)
O=[N+]([O-])c1ccc(NSc2ccccc2)cc1	89.2% (active)
COC(=O)CCC(NC(=S)N/N=C/c1ccccn1)C(=O)OC (stereo unspecified)	72.1% (active)
CC1=CC(O)C2CC1C2(C)C (stereo unspecified)	12.1% (inactive) and 3.35% (inactive) and 3.95% (inactive)
O=[N+]([O-])c1ccc2c(c1)OCO2	68.2% (inactive)
O=C1C=CC(=O)N1c1cccc(F)c1	99.7% (active)
COc1ccc(C(=O)C(CN2CCCC2)CN2CCCC2)cc1	47.6% (inactive)
CC1=NN(C(=O)c2ccc(Cl)cc2)C(=O)C1N=Nc1ccc(S(=O)(=O)Nc2ncccn2)cc1 (stereo unspecified)	55.7% (inactive)
CCN(CC)CCCNc1ncc(C)c2c1c1ccc3c(O)cccc3c1n2C	29.3% (inactive)
CC(C)(C)C1=NC(=S)SC2=NC(=O)C3(NN21)c1ccccc1-c1ccccc13	90.9% (active)
Nc1ncnc2c1ncn2C1OC(CO)C(O)C1O (stereo unspecified)	-12.3% (inactive) and 53.1% (inactive) and 0.85% (inactive)
Cc1ccnc(NC(c2ccccc2)c2ccc3cccnc3c2O)c1 (stereo unspecified)	98.3% (active)
CSc1cc(C(=O)O)nc(N)n1	-5.65% (inactive)
CC(C)C(C)OC(=O)Nc1cccc(O)c1 (stereo unspecified)	35.3% (inactive)
O=C(CC1(O)C(=O)Nc2c(Cl)ccc(Cl)c21)c1ccc(Cl)cc1Cl (stereo unspecified)	91.6% (active)
COc1cc(/C=C/C(C)=O)ccc1O	18.1% (inactive) and 35.2% (inactive) and 5.45% (inactive)
O=c1c(NO)c([N+](=O)[O-])cnn1-c1ccccc1	14.5% (inactive)
O=C(O)C1C2CC3C(OC(=O)C31)C2Br (stereo unspecified)	11.9% (inactive) and 4.1% (inactive) and 9.9% (inactive)
O=C(Cl)c1cc(-c2ccc(Cl)cc2)nc2c(Cl)cccc12	72.5% (active)
CCOC(=O)C(C)(c1c(C)[nH]c2ccccc12)c1c(C)[nH]c2ccccc12	94.8% (active)
